VP16 counter: Gal4-VP16 reporter inhibition counter-screen; Drosophila S2 Gal4-VP16 UAS-luciferase, luminescence, 20 h; AID 2546; Potency, µM (doses to about 53.6 µM), without a hit: at the highest dose activity, negative = inhibition, actives largely listed as inhibitors; 310,000 tested, 3.5% active;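 further: Gal4-VP16 expression switched on by copper sulfate through the metallothionein promoter; on the % scale 0 is the no-effect control and ±100 the full control effect; nearly all actives have a fitted effect of over 50% in size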
Epigenetic derep: derepresses silenced GFP reporter in murine cells | murine LDR cells, GFP reporter derepression, 30 h | Potency, µM (highest dose often 53.9 µM), for inactives: at the top dose GFP activation, hits mostly activators | 280,000 tested, 0.2% active | AID 1865; further: % of control where 0% means no effect; nearly all actives have a fitted effect of over 60% in size
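Reporter derepression read as number of fluorescent GFP-positive objects, 20-120 um in size, counted by laser-scanning cytometer. Mouse LDR line with an epigenetically silenced CMV-GFP locus; compound incubation 30 h, 37 C.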
ClpP mod: qHTS Assay for Activators of ClpP; ATP-dependent Clp protease proteolytic subunit (Bacillus subtilis (strain 168)), P80244; purified B. subtilis ClpP, FRET peptide cleavage, 20 min; Potency, µM (top dose mostly 57.5 µM), inactives show at the highest dose activity change, negative = active; 340,000 tested, 1.9% active; active means well fitted falling curve with a large enough effect; inconclusive means small, poorly fitted or top-dose-only effect; inactive means no such curve, though single readings can be large or run the other way; further: the source files actives as falling curves though it sought activators and does not explain the sign; nearly all actives have a fitted effect of over 65% in size
Target sequence (P80244 whole entry, looked up): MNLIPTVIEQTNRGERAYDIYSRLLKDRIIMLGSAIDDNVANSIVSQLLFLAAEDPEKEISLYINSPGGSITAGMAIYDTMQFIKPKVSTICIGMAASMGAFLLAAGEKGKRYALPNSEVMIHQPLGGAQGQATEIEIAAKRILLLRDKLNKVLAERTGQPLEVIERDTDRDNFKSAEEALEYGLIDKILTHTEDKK
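FRET quenching reversal measured ClpP activation: 10 microg/mL B. subtilis ClpP at pH 8 with the FRET-FV decapeptide, read at 430 nm after 320 nm excitation. The 20-min minus 0-min signal was scaled between DMSO/no-enzyme wells and ADEP (5.8 microM final).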
PINK1 modulator: PINK1 expression modulation | Potency, µM (doses to about 76.6 µM), for the others: at the top dose activation (PINK1 increase), actives largely listed as activators | PINK1 immunofluorescence, high-content cytometry, 24 h | 410,000 tested, 0.2% active | AID 624263; active means well fitted activation curve with a large enough effect; inconclusive means small, poorly fitted or top-dose-only effect; cell line not stated here; further: % of control where 0% means no effect; nearly all actives have a fitted effect of over 65% in size
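PINK1 protein, normally rapidly degraded, was detected by immunofluorescence after 24 hour compound treatment of a stable cell line. Titration data (5 concentrations) came from laser-scanning cytometry, with CCCP-treated wells as controls.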
Sfp PPTase inh: inhibitors of Bacillus subtilis Sfp phosphopantetheinyl transferase. Q9F4F7. Biochemical Sfp PPTase activity, qHTS. Potency, µM, for the others: largest response in the series, negative = inhibition, usual class: inhibitors. 310,000 tested, 3.5% active. AID 1490;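 further: the enzyme is Sfp with the accession as filed and its product quenches rhodamine fluorescence; 0% = enzyme reaction without inhibitor and -100% = no enzyme wells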
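Sfp 15 nM + cpd, 15 min RT; start w/ rhodamine-CoA 5 uM, BHQ-2-YbbR 12.5 uM (final); 50 mM Hepes pH 7.6, 10 mM MgCl2, 0.01% NP-40, 0.01% BSA; read 525/598 nm at 0 and 30 min.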
RORgamma inh: blocks mouse ROR gamma transcriptional activity. 310,000 tested, 5.4% active. AID 2551. P51450. Drosophila S2 Gal4-RORgamma UAS-luciferase reporter, 20 h. Potency, µM (top dose mostly 53.6 µM), for inactives: at the highest dose activity change, negative = inhibition, actives largely listed as inhibitors; further: on the % scale 0 is the no-effect control and ±100 the full control effect; nearly all actives have a fitted effect of over 60% in size
Target sequence (P51450 whole entry, looked up, the tested form may be a part): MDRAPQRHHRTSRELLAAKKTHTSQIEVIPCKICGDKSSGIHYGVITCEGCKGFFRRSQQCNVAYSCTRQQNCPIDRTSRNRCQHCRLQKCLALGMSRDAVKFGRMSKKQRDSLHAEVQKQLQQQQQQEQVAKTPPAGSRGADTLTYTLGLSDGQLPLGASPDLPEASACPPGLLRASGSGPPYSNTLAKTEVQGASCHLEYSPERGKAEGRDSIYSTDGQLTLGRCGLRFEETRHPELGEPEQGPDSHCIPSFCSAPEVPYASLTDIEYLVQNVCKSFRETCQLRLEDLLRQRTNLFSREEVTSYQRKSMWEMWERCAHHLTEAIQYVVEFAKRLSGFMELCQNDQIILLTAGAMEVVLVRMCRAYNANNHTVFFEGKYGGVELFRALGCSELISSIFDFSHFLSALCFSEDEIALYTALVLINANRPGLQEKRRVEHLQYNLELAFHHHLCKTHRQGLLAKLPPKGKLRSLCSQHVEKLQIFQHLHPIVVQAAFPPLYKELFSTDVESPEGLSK
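Schneider cells (Drosophila), stable Gal4 DBD–ROR gamma + UAS-luc; 1 hr cmpd preincubation; Cu2+ induction 700 uM final; 20 hr ambient; luminescence.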
Starred values were filed as active, the others as inactive; [ ] = dose if it differs, or a comment. Sampled rows, rich in hits. Any-hit rate of the full collection: about 8.1%. Unless noted, the call rests on the fitted dose curve; in most records, active means well fitted curve in the direction sought with a large enough effect; inconclusive means small, poorly fitted or top-dose-only effect, or another doubt; inactive means no such curve, though single readings can be large; an effect the other way counts as inactive or inconclusive. Potency means the concentration at half of the fitted maximal effect.

Results for Fc1ccc(NC(=S)NCc2cccnc2)cc1 ?
VP16 counter: 4.4%[10 µM]; Epigenetic derep: -0.8%[10.1 µM]; PINK1 modulator: 2.4%; Sfp PPTase inh: -2.5%; RORgamma inh: 10.6%

How did Cc1ccc(Nc2nc(CSc3nnc(-c4ccncc4)n3C)cs2)cc1 do in these assays?
VP16 counter: inconclusive; Epigenetic derep: -0.9%; ClpP mod: -1.5%; PINK1 modulator: 1.0%; Sfp PPTase inh: 39.8µM*; RORgamma inh: 15.8µM*

How did COCc1cc(C)nc(OCC(=O)N/N=C/c2ccccc2O)c1C#N do in these assays?
VP16 counter: -7.1%; Epigenetic derep: -4.0%; PINK1 modulator: -0.8%; Sfp PPTase inh: 23.4%; RORgamma inh: 15.8µM*

How did COC(=O)NC(c1ccc2c(c1)OCO2)C(C(=O)OC)C(=O)OC (stereo unspecified) do in these assays?
VP16 counter: 4.2%; Epigenetic derep: -1.1%; Sfp PPTase inh: 14.1%; RORgamma inh: 27.9%

What do the screens show for `FC(F)(F)c1cc(-c2cccs2)nc2ncnn12`?
VP16 counter: 2.6%; Epigenetic derep: 4.0%; PINK1 modulator: 0.5%; Sfp PPTase inh: 14.7%; RORgamma inh: 3.8%

Results for CC1(CCc2ccccc2)NC(=S)N(c2ccccc2)N1 (stereo unspecified) ?
VP16 counter: 20µM*; Epigenetic derep: 1.1%; ClpP mod: -0.8%; PINK1 modulator: 3.9%; Sfp PPTase inh: 44.7µM*; RORgamma inh: inconclusive

How did NC(=O)c1c(-c2ccc(Cl)cc2Cl)csc1NC(=O)Cc1ccccc1 do in these assays?
VP16 counter: 7.08µM*; Epigenetic derep: 2.5%; ClpP mod: 2.2%; PINK1 modulator: 11.0%; Sfp PPTase inh: 2.2%; RORgamma inh: inconclusive

What do the screens show for `CCCC(=O)N(c1ccc2oc(C)c(C(C)=O)c2c1)S(=O)(=O)c1ccc(C(=O)O)cc1`?
VP16 counter: 2.3%; PINK1 modulator: 3.0%; Sfp PPTase inh: 12.2%; RORgamma inh: -21.2%

Results for CCOC(=O)c1c(N)sc2c1CCC1C(=O)N(C3CCCCC3)C(=O)C21 (stereo unspecified) ?
VP16 counter: 24.3%; Epigenetic derep: 0.0%; ClpP mod: -1.2%; PINK1 modulator: -1.2%; Sfp PPTase inh: 20µM*; RORgamma inh: inconclusive

How did CCCc1nnc(N2C(=O)c3oc4ccc(F)cc4c(=O)c3C2c2ccc(C(=O)OC)cc2)s1 (stereo unspecified) do in these assays?
Epigenetic derep: 0.0%; ClpP mod: 0.0%; PINK1 modulator: 1.2%

What do the screens show for `CCn1cc(/C=C/C(=O)c2ccc(O)cc2)c(C)n1`?
VP16 counter: 3.98µM*; Epigenetic derep: 2.8%; ClpP mod: 0.2%; PINK1 modulator: 0.5%; Sfp PPTase inh: 11.6%; RORgamma inh: 2.24µM*

What do the screens show for `CCOc1ccccc1C(=O)N1CCc2cc(OC)c(OC)cc2C1COc1ccc(OC)cc1` (stereo unspecified)?
Epigenetic derep: -0.3%; ClpP mod: 0.8%; PINK1 modulator: -0.5%

What do the screens show for `Nc1nonc1C(=O)NCCN=Cc1cc(Cc2ccccc2)cc(Br)c1O`?
VP16 counter: inconclusive; Epigenetic derep: -4.1%; ClpP mod: -1.3%; PINK1 modulator: 5.1%; Sfp PPTase inh: 10.3%; RORgamma inh: inconclusive

What do the screens show for `O=C(O)/C=C/c1ccc(-c2cccc(C(F)(F)F)c2)o1`?
VP16 counter: -12.0%; Epigenetic derep: -0.3%; ClpP mod: 4.1%; PINK1 modulator: 0.0%; Sfp PPTase inh: 3.2%; RORgamma inh: 25.5%

What do the screens show for `COC(=O)[C@@H]1C[C@@H](NC(=O)c2cnsn2)CN1Cc1ccc(Cl)cc1`?
PINK1 modulator: 0.4%

Results for COc1ccc(CC(=O)n2[nH]c(=O)cc(C)c2=O)cc1OC ?
VP16 counter: inconclusive; Epigenetic derep: 1.9%; PINK1 modulator: 4.4%; Sfp PPTase inh: inconclusive; RORgamma inh: 11.2µM*

Results for O=C(C1CCCN(S(=O)(=O)c2cccc3nonc23)C1)N1CCN(c2cccc(C(F)(F)F)c2)CC1 (stereo unspecified) ?
Epigenetic derep: 4.6%; ClpP mod: -1.5%; PINK1 modulator: 2.0%

What do the screens show for `CCC1CN(CC(=O)NC(C)c2cn(C)nc2C)Cc2cc(OC)ccc2O1` (stereo unspecified)?
PINK1 modulator: -0.2%

How did CC1C2(C)OC(=N)C(C#N)(C(C)O2)C1(C#N)C#N (stereo unspecified) do in these assays?
VP16 counter: 12.1%; Epigenetic derep: 1.0%; PINK1 modulator: 0.2%; Sfp PPTase inh: -10.2%; RORgamma inh: -1.2%

What do the screens show for `O=C(C[n+]1ccncc1)c1ccc(Br)cc1`?
ClpP mod: -3.6%

Results for COC(=O)c1sc(-c2ccccc2)cc1NC(=O)Nc1ccccc1Cl ?
Epigenetic derep: -1.3%; ClpP mod: 7.5%; PINK1 modulator: 4.5%

Results for Cc1ccc(S(=O)(=O)c2cn(C)c3cc(N4CCCC4)c(F)cc3c2=O)c(C)c1 ?
Epigenetic derep: -1.2%; ClpP mod: 28.2µM*; PINK1 modulator: 2.1%

How did CCN(CC)CCNC(=O)C1CCN(C(=O)c2cnn(-c3ccccc3)c2-n2cccc2)CC1 do in these assays?
Epigenetic derep: -3.5%; ClpP mod: 0.0%; PINK1 modulator: 1.5%

Results for COc1ccc(CCCc2n[nH]c(=S)o2)cc1C ?
VP16 counter: -2.2%[10 µM]; Epigenetic derep: 0.0%; PINK1 modulator: -0.6%; Sfp PPTase inh: 21.0%; RORgamma inh: 10µM*

How did CCOC(=O)c1ccc(NC(=O)Cn2cc(C(=O)C3CC3)c3ccccc32)cc1 do in these assays?
Epigenetic derep: 3.8%; ClpP mod: 0.0%; PINK1 modulator: -0.3%

How did Cc1ccc(S(=O)(=O)N2CCN(c3nc(-n4cncn4)nc4ccccc34)CC2)cc1 do in these assays?
ClpP mod: 4.0%; PINK1 modulator: 0.2%

Results for CCN1CCN(C(=O)c2ccc(Cn3c(=O)[nH]c4cc(OC)c(OC)cc4c3=O)cc2)CC1 ?
VP16 counter: -7.3%; Epigenetic derep: -3.3%; ClpP mod: 15.8µM*; PINK1 modulator: 0.8%; Sfp PPTase inh: 5.8%; RORgamma inh: -23.7%

How did CCc1sc2nc(SCC(=O)Nc3cc(C)on3)n(-c3cccc(OC)c3)c(=O)c2c1C do in these assays?
VP16 counter: -1.9%; Epigenetic derep: 6.5%; ClpP mod: -6.8%; PINK1 modulator: 1.0%; Sfp PPTase inh: 56.2µM*; RORgamma inh: 13.0%

What do the screens show for `CCn1c(-c2cc(-c3ccccc3)sc2N)n[nH]c1=S`?
VP16 counter: 12.6µM*; Epigenetic derep: 1.3%; PINK1 modulator: -1.7%; Sfp PPTase inh: -25.8%; RORgamma inh: 3.98µM*

High-throughput results deposited in PubChem BioAssay by National Center for Advancing Translational Sciences (NCATS).
